Reference: PubChem BioAssay AID1159580 (chemical genetic matrix, 2015)
Several values for one entry are separate records, joined by “and”; a condition that tells them apart may be missing. Equal values may be shown once. The whole screen tested about 5,500 compounds, of which about 2,000 (36%) were called active. About 18% were inconclusive and are not listed. Cut-off read from the data, not from the text of the source: active = normalized growth mostly below about 0.91 (no sharp cut-off); inconclusive = no clear call, values can overlap the other calls; inactive = mostly above about 0.92. The list shows a part of the results.

Test: chemical genetic growth profiling, strain panel (AID 1159580);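 note: tested at 20 µM; growth read once vehicle control cultures reached saturation at 30 °C; 1 = growth at the plate median or of vehicle wells; lower values mean less growth of the strain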
Settings: S. cerevisiae deletion strains, growth OD

Measured: normalized growth

CC(CN(C)C)CN1c2ccccc2CCc2ccccc21 (stereo not given)
active: locus YAL021C, strain ccr4, hits give low values 0.893 | locus YDR137W, strain rgp1, hits give low values 1.2 [resistant] | locus YHR013C, strain ard1, hits give low values 0.833
inactive: locus YAL013W, strain DEP1, hits give low values 1 | locus YAL026C, strain drs2, hits give low values 0.982 | locus YAL030W, strain snc1, hits give low values 0.977 | locus YAL040C, strain CLN3, hits give low values 1.03 | locus YBL061C, strain skt5, hits give low values 0.984 | locus YBR009C, strain hhf1, hits give low values 0.972 | locus YBR021W, strain FUR4, hits give low values 1.01 | locus YBR023C, strain chs3, hits give low values 0.975 | locus YBR171W, strain sec66, hits give low values 0.963 | locus YBR229C, strain ROT2, hits give low values 1.01 | locus YBR231C, strain swc5, hits give low values 0.976 | locus YBR279W, strain paf1, hits give low values 0.988 | locus YCL011C, strain gbp2, hits give low values 0.973 | locus YCL016C, strain dcc1, hits give low values 0.974 | locus YCL029C, strain bik1, hits give low values 1.02 | locus YCL061C, strain MRC1 (second series), hits give low values 1.01 | locus YCL061C, strain MRC1, hits give low values 0.986 | locus YCL069W, strain vba3, hits give low values 0.969 | locus YCR088W, strain abp1, hits give low values 0.977 | locus YDL005C, strain med2, hits give low values 0.973 | locus YDL035C, strain GPR1, hits give low values 1.01 | locus YDL040C, strain nat1, hits give low values 0.976 | locus YDL074C, strain BRE1, hits give low values 1.02 | locus YDL101C, strain DUN1, hits give low values 1 | locus YDL134C, strain PPH21, hits give low values 1.01 | locus YDL185W, strain tfp1, hits give low values 1.02 | locus YDL192W, strain arf1, hits give low values 1.01 | locus YDR001C, strain nth1, hits give low values 0.977 | locus YDR069C, strain doa4, hits give low values 0.921 | locus YDR101C, strain arx1, hits give low values 1.02 | locus YDR150W, strain NUM1, hits give low values 1.02 and 1.01 | locus YDR159W, strain sac3, hits give low values 0.977 | locus YDR162C, strain NBP2, hits give low values 1.01 | locus YDR195W, strain ref2 0.999 | locus YDR297W, strain sur2, hits give low values 0.975 | locus YDR318W, strain mcm21, hits give low values 1.02 | locus YDR334W, strain swr1, hits give low values 0.946 | locus YDR335W, strain msn5, hits give low values 0.975 | locus YDR363W, strain ESC2, hits give low values 0.993 | locus YDR388W, hits give low values 1.02 | locus YDR392W, strain spt3, hits give low values 0.96 | locus YDR502C, strain sam2, hits give low values 1.03 | locus YEL003W, strain gim4, hits give low values 0.965 | locus YEL037C, strain rad23, hits give low values 0.954 | locus YEL061C, strain CIN8 (second series), hits give low values 0.96 | locus YEL061C, strain CIN8, hits give low values 1.01 | locus YER002W, strain NOP16, hits give low values 1.01 | locus YER015W, strain faa2, hits give low values 0.961 | locus YER016W, strain bim1, hits give low values 0.975 | locus YER110C, hits give low values 1.02 | locus YER111C, strain swi4, hits give low values 0.974 | locus YER155C, strain BEM2 (second series), hits give low values 0.948 | locus YER155C, strain BEM2, hits give low values 1 | locus YER167W, strain BCK2, hits give low values 1.01 | locus YFR010W, strain ubp6, hits give low values 0.954 | locus YGL078C, strain dbp3, hits give low values 1.01 | locus YGL086W, strain mad1, hits give low values 1.01 | locus YGL167C, strain pmr1, hits give low values 0.98 | locus YGL173C, strain kem1, hits give low values 0.972 | locus YGL227W, strain vid30, hits give low values 0.978 | locus YGL240W, strain doc1, hits give low values 0.969 | locus YGL248W, strain PDE1, hits give low values 0.996 | locus YGL253W, strain hxk2, hits give low values 0.977 | locus YGR078C, strain PAC10, hits give low values 1.01 | locus YGR135W, strain pre9, hits give low values 1.02 | locus YGR229C, strain SMI1, hits give low values 0.978 | locus YGR252W, strain gcn5, hits give low values 0.97 | locus YHR027C, strain rpn1, hits give low values 0.966 | locus YHR030C, strain SLT2, hits give low values 1.02 and 0.988 | locus YHR079C, strain IRE1 (second series), hits give low values 1.01 | locus YHR079C, strain IRE1, hits give low values 0.981 | locus YHR094C, strain hxt1, hits give low values 1.01 | locus YHR129C, strain ARP1, hits give low values 1.01 | locus YHR142W, strain chs7, hits give low values 0.971 | locus YHR200W, strain rpn10, hits give low values 1.03 | locus YIL066C, strain RNR3, hits give low values 1 | locus YIL073C, strain SPO22, hits give low values 1.07 | locus YIL125W, strain kgd1, hits give low values 1.01 | locus YIR030C, strain dcg1, hits give low values 1.01 | locus YJL092W, strain hpr5, hits give low values 0.936 | locus YJL095W, strain BCK1 (second series), hits give low values 0.984 | locus YJL095W, strain BCK1, hits give low values 0.984 and 0.986 | locus YJL115W, strain asf1, hits give low values 0.957 | locus YJL129C, strain trk1, hits give low values 0.973 | locus YJL134W, strain LCB3, hits give low values 1 | locus YJL154C, strain vps35, hits give low values 0.978 | locus YJL164C, strain tpk1, hits give low values 0.973 | locus YJL166W, strain qcr8, hits give low values 0.963 | locus YJL168C, strain set2, hits give low values 1.02 | locus YJL187C, strain SWE1 (second series), hits give low values 0.988 | locus YJL187C, strain SWE1, hits give low values 0.965 | locus YJR043C, strain POL32, hits give low values 1
